In PubChem BioAssay:
Active and inactive are the calls of the source.

Experiments:
[1] = system: Human papillomavirus type 1a protein E7 (residues 44-93); experiment: small molecules binding HPV E7 44-93 – biochemical, small-molecule microarray, residues 44-93, 635 nm fluorescence, primary screen (AID 1108); details: fluorescence 635 nm, higher = more signal;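 note: E7 fragment applied at 1 µg/mL in TBST for 1 h at 4 C; score combines spot fluorescence with its signal to noise ratio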
[2] = hepatitis C replication reporter changes, two-sided – Huh7 cells, luciferase reporter, HCV replication inhibitor project, primary screen (AID 1109); details: Huh7 HCV replicon luciferase reporter, 48 h; higher = more signal;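 note: huh7 hepatoma cells harbouring a luciferase neomycin HCV replicon reporter; luciferase luminescence as measure of HCV replicon replication; test concentration not given here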
[3] = target: Left-right determination factor 2 (Homo sapiens) (UniProt O00292); experiment: small molecules binding LEFTY2 protein – biochemical, small-molecule microarray, 635 nm fluorescence scan, primary screen (AID 1110); details: higher = more signal
Left-right determination factor 2 (Homo sapiens), sequence (O00292 whole entry, looked up): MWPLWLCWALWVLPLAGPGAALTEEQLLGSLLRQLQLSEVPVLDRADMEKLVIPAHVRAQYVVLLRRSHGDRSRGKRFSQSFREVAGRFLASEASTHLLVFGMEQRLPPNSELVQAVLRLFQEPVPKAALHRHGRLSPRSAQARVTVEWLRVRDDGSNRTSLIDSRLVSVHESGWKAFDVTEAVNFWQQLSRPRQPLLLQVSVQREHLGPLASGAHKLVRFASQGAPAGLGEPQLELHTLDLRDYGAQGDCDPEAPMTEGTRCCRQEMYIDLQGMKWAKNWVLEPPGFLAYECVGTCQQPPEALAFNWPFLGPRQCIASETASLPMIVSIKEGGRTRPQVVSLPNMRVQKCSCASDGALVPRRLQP

[4] = target: Calmodulin-1 (Homo sapiens) (UniProt P0DP23); experiment: small molecules binding calmodulin-1 with EGTA – biochemical, small-molecule microarray, Cy5-labelled CALM1, profiling panel (AID 1111); details: Cy5-CALM1 binding fluorescence, higher = more signal;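 note: labelled calmodulin applied in Tris saline Tween buffer holding calcium plus EGTA and DTT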
[5] = target: Calmodulin-1 (Homo sapiens) (UniProt P0DP23); experiment: small molecules binding Ca-loaded calmodulin-1 – biochemical, small-molecule microarray, Cy5-labelled CALM1, plus calcium, artefact control for SMM control-protein annotation, profiling panel (AID 1112); details: Cy5-CALM1 binding fluorescence, higher = more signal;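 note: score merges spot fluorescence with signal to noise from triplicate slides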
[6] = probe aWnt5a binding to arrayed compounds – biochemical, biotinylated probe, 635/667 nm fluorescence, primary screen (AID 1113); details: small-molecule microarray, higher = more signal;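 note: score merges 667 nm fluorescence intensity with signal-to-noise per printed feature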
[7] = probe aShh binding to arrayed compounds – biochemical, biotinylated probe, 635/667 nm fluorescence, primary screen (AID 1114); details: small-molecule microarray, higher = more signal;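 note: probe is biotin-labelled aShh protein from a stem cell growth factor screen; measures binding of labelled protein to compounds printed on the slide; score merges feature fluorescence at 667 nm with signal-to-noise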
[8] = probe aNog binding to arrayed compounds – biochemical, biotinylated probe, 635/667 nm fluorescence, primary screen (AID 1115); details: small-molecule microarray, higher = more signal;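 note: probe is biotinylated aNog protein used at 0.15 µg/mL for 1 h at 4 C; z-score combines 667 nm fluorescence of each spot with its signal to noise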
[9] = target: Torsin-1A-interacting protein 1 (Homo sapiens) (UniProt Q5JTV8); experiment: compound microarray binding of lysate hLAP1 – cell lysate, small-molecule microarray, COS7 lysate, 635/667 nm fluorescence, primary screen (AID 1116); details: 635 nm fluorescence, higher = more signal
Torsin-1A-interacting protein 1 (Homo sapiens), sequence (Q5JTV8 whole entry, looked up): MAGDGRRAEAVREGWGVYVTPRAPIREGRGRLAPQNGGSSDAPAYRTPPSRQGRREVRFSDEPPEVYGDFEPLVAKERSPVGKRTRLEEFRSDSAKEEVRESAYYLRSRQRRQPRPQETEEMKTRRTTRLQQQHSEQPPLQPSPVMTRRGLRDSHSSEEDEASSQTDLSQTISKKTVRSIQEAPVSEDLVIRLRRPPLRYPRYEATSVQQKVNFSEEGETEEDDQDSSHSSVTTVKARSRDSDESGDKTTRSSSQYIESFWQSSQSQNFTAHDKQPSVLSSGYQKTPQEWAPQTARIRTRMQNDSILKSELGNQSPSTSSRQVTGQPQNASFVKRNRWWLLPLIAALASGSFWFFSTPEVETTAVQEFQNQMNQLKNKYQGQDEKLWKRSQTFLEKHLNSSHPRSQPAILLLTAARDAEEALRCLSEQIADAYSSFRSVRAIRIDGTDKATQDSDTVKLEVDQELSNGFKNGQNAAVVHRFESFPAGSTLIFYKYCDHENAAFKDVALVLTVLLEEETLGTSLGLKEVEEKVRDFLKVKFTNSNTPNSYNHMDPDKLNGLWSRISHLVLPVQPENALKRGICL

[10] = target: Alpha-bungarotoxin (Bungarus multicinctus) (UniProt P60615); experiment: compounds binding labelled alpha-BTX control protein – biochemical, small-molecule microarray, Alexa647 label, 635/667 nm fluorescence, artefact control for SMM control protein annotation, profiling panel (AID 1117); details: alpha-BTX-A647 binding fluorescence, higher = more signal
Alpha-bungarotoxin (Bungarus multicinctus), sequence (P60615 whole entry, looked up): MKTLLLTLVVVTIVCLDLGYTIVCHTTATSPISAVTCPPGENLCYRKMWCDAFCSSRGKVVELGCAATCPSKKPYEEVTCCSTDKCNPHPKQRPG

Albumin (Bos taurus) = Albumin (Bos taurus) (UniProt P02769); experiment: compounds binding labelled BSA control protein – biochemical, small-molecule microarray, Alexa647 label, 635/667 nm fluorescence, artefact control for SMM control protein annotation, profiling panel (AID 1118); details: BSA-A647 binding, fluorescence 635 nm, higher = more signal;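 note: score merges 667 nm emission intensity and signal-to-noise per printed compound spot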
Albumin (Bos taurus), sequence (P02769 whole entry, looked up): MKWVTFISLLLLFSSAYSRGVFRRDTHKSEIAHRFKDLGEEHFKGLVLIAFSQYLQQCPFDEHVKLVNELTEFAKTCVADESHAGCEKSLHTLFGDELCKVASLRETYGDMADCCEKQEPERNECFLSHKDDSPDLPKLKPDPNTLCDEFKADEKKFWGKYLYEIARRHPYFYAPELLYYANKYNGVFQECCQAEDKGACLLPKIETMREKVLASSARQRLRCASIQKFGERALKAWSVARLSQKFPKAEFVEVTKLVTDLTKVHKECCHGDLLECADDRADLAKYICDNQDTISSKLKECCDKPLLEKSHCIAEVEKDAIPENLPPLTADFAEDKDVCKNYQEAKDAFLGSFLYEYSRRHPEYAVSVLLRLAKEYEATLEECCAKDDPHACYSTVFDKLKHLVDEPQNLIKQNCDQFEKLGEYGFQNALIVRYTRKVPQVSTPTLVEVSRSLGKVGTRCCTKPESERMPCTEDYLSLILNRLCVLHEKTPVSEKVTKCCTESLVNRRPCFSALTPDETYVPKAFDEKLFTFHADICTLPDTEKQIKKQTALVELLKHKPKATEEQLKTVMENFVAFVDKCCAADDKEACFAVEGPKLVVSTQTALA

[11] = probe aXIP binding to arrayed compounds – biochemical, NeuroSMM set, 635/667 nm fluorescence, primary screen (AID 1119); details: small-molecule microarray, higher = more signal, called active from +8 up or from −8 down;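 note: probe is the protein aXip251-270 applied at 1 µg/mL to compound-printed slides; binding of probe to printed compounds measured as 667 nm fluorescence plus signal to noise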
[12] = probe aNOTCH3 binding on compound microarray – biochemical, small-molecule microarray, 635/667 nm fluorescence, primary screen (AID 1120); details: higher = more signal;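 note: probe is a biotin-tagged antibody raised against NOTCH3 rather than NOTCH3 protein; score merges spot fluorescence near 667 nm with spot signal to noise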
[13] = probe aNOTCH2 binding on compound microarray – biochemical, small-molecule microarray, 635/667 nm fluorescence, primary screen (AID 1121); details: higher = more signal;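 note: score merges feature fluorescence read at 667 nm with its signal to noise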
[14] = target: Carbonic anhydrase 2 (Homo sapiens) (UniProt P00918); experiment: compounds binding carbonic anhydrase 2 – biochemical, small-molecule microarray, Alexa647-labelled CAII, profiling panel (AID 1122); details: CAII-A647 binding fluorescence, higher = more signal
[15] = COS7 lysate on small-molecule microarray, probe aHis, 635 nm (AID 1123); details: COS7 cell lysate, fluorescence, higher = more signal;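 note: z-score combines 667nm fluorescence intensity with signal-to-noise per printed compound spot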
[16] = probe aLAP1 signal on lysate-treated microarray – cell lysate, small-molecule microarray, COS7 lysate, primary screen (AID 1124); details: probe aLAP1, fluorescence, higher = more signal;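 note: lysate comes from COS7 cells expressing LAP1 and is applied at 0.3 µg/mL; score merges spot fluorescence near 667 nm with signal-to-noise over triplicate slides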
Sam68 (KHDRBS1) = experiment: compounds binding KHDRBS1 protein – biochemical, small-molecule microarray, 635 nm fluorescence, primary screen (AID 1125); details: higher = more signal;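 note: score merges 667 nm channel intensity with signal to noise over triplicate slides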
[17] = system: Chordin-like protein 2 (CHRDL2); experiment: compounds binding chordin-like 2 – biochemical, small-molecule microarray, 635 nm fluorescence, primary screen (AID 1126); details: fluorescence 635 nm, higher = more signal;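 note: printed compound slides probed with Chrdl2 protein at 4 µg/mL for 1 h at 4 C; score merges 667 nm emission intensity with signal to noise over three replicate slides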
[18] = target: Concanavalin-A (Canavalia ensiformis) (UniProt P02866); experiment: compounds binding concanavalin A lectin – biochemical, small-molecule microarray, Alexa647 label, 635 nm, artefact control for SMM control protein annotation, primary screen (AID 1127); details: ConA-A647 binding fluorescence, higher = more signal;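 note: z combines 667 nm emission intensity with signal-to-noise across three replicate slides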
Concanavalin-A (Canavalia ensiformis), sequence (P02866 whole entry, looked up): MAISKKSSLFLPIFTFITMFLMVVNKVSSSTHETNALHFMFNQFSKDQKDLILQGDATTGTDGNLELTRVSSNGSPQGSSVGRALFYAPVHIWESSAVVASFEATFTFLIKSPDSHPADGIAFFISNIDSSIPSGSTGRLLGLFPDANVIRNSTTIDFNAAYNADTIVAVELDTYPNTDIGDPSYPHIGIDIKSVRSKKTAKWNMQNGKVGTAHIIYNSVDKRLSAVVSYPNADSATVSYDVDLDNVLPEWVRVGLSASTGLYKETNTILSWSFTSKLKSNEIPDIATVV

| Compound | composite z-score [1] | z-score [2] | composite z-score [3] | composite z-score [4] | composite z-score [5] | composite z-score [6] | composite z-score [7] | composite z-score [8] | composite z-score [9] | composite z-score [10] | composite z-score (Albumin (Bos taurus)) | composite Z-score [11] | composite z-score [12] | composite z-score [13] | composite z-score [14] | composite z-score [15] | composite z-score [16] | composite z-score (Sam68 (KHDRBS1)) | composite z-score [17] | composite z-score [18] |
| --- | --- | --- | --- | --- | --- | --- | --- | --- | --- | --- | --- | --- | --- | --- | --- | --- | --- | --- | --- | --- |
| O=C1C2C=CC(C(O)C(c3ccccc3)c3ccccc3)N(Nc3ccccc3)C2C(=O)N1c1ccccc1 (stereo not given) | 1.44 | -0.267 | 0.438 | 0.809 | 0.173 | -0.0051 | 0.0068 | 0.162 | 0.429 | 1.1 | 0.876 | 0.312 (inactive) | 0.278 | -0.0633 | 0.619 | 2.17 | 0.0595 | 1.3 | -0.236 | 0.942 |
| Cc1ccc(S(=O)(=O)N2[C@@H](c3ccccc3)C(C(=O)O)=CC[C@H]2c2ccc(C#N)cc2)cc1 | 1.24 | -0.494 | -0.145 | 0.302 | -0.269 | 0.0267 | 0.385 | 0.823 | 1.84 | 1.57 | 1.04 | 0.661 (inactive) | -0.0647 | 0.0167 | 0.802 | 3.18 | 1.04 | 1.21 | -0.425 | 0.805 |
| Cc1ccc(F)cc1S(=O)(=O)N[C@@H]1CCN(Cc2ccc3c(c2)OCO3)C1 | -0.28 | -1.98 | 0.198 | -0.786 | -0.997 | -0.176 | -0.0626 | -0.12 | 0.636 | 0.445 | 0.167 | -0.0662 (inactive) | -0.129 | -0.147 | 0.0085 | -0.702 | 0.0521 | -0.148 | 0.0213 | -0.319 |
| COC(=O)C1(CC(C)C)C=C2C(=C(C(C)C)C(=O)C2C)CN1 (stereo not given) | -0.57 | -0.193 | -0.975 | 0.228 | 1.07 | -0.0403 | 0.171 | 0.595 | 0.187 | -0.77 | -0.597 | 0.116 (inactive) | -0.0043 | -0.119 | 0.539 | 0.0678 | -0.463 | -0.923 | -0.699 | -2.07 |
| COc1cccc(C[C@H]2C[C@@H](CO[Si](C(C)C)(C(C)C)C(C)C)N3C(=O)[C@@]4(C(C)=O)O[C@@]23[C@@H]2C(=O)N(C)C(=O)[C@@H]24)c1 | 1.04 | -2.81 | 0.901 | 0.05 | -0.587 | -0.0364 | 0.131 | 0.0974 | 0.272 | -0.378 | 0.166 | 0.544 (inactive) | -0.231 | -0.118 | 0.0137 | 0.332 | -0.316 | 0.984 | 0.908 | 0.117 |
| COc1ccc(CCNC(=O)[C@@]2(Sc3ccc(C)cc3)CC(=O)N(Cc3cc(C(F)(F)F)cc(C(F)(F)F)c3)[C@@H]2c2ccc(CO)cc2)cc1 | -1.13 | -0.146 | -2.47 | -0.615 | -0.0998 | -0.124 | -0.117 | -0.54 | -0.282 | 1.24 | -0.391 | -0.669 (inactive) | -0.352 | 0.118 | 0.711 | 1.16 | 0.538 | -1.13 | -2.73 | -3.06 |
